Records with an inconclusive call do not appear. Calls of active or inactive are those of the source. Rule for the calls: active = hit-call score of the fitted dose curve at least 0.9, where 1 is the maximum; inconclusive = response in the unintended direction; inactive = score below 0.9.

The nature of assay [1]: Tanguay_ZF_120hpf_TRUN_legacy: (Legacy) Oregon State University Tanguay Lab 120 Hour Post-fertilization zebrafish Assay for Truncated Body (AID 2283655). In a few lines: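 Whole-embryo zebrafish screen: dechorionated 5D embryos, static exposure 6–120 hpf, 28C, sealed foil-covered plates, 0.64% DMSO. Binary truncation call; gain of signal versus DMSO baseline.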
A short description of assay [2]: Tanguay_ZF_120hpf_SWIM_legacy: (Legacy) Oregon State University Tanguay Lab 120 Hour Post-fertilization zebrafish Assay for Swim Bladder Malformation (AID 2283654).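 Note: swim bladder malformation in each larva scored yes or no under brightfield.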 In a few lines: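 Scoring is binary for swim bladder defects at 120 hpf, by brightfield inspection of zebrafish larvae. Embryos were exposed singly from 6 hpf after pronase dechorionation, at 28C with 0.64% DMSO; mortality excluded scoring.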

Assay [3] in a line: Tanguay_ZF_120hpf_NC_legacy: (Legacy) Oregon State University Tanguay Lab 120 Hour Post-fertilization zebrafish Assay for Notochord and Tail Malformation (AID 2283656). In a few lines:
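Binary scoring of notochord distortion by brightfield microscopy; embryos dying were not scored. Wild-type Tropical 5D embryos, chorion removed, exposed singly and statically from 6 to 120 hpf, 28C, sealed, 0.64% DMSO.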

Read-out in assay [4]: ABC Transporter (ABCB1), ABCB1 (gene 5243)
The assay is described as follows: CLD_ABCB1_6hr: CellzDirect (CLD) Gene Expression Assay for ABC Transporter (ABCB1) at 6 hours (AID 2283659).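 Note: hits raise ABCB1 transcript above the DMSO vehicle baseline.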 The essentials: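 ABCB1 transcript measured by quantitative nuclease protection assay, chemiluminescent read-out, 6 h after dosing human hepatocyte cultures (0.2% DMSO vehicle, daily redosing). Activity fitted as increase over DMSO baseline; cytotoxicity flagged by phase-contrast morphology.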

Read-out in assay [5]: Broad substrate specificity ATP-binding cassette transporter ABCG2 (Homo sapiens) (UniProt Q9UNQ0)
Put plainly: CLD_ABCG2_6hr: CellzDirect (CLD) Gene Expression Assay for ABC Transporter (ABCG2) at 6 hours (AID 2283660). In a few lines:
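ABCG2 mRNA induction measured by qNPA chemiluminescence in human primary hepatocyte cultures, 6 h post-dose. Chemicals tested at several concentrations against a 0.2% DMSO vehicle; positive-direction fit relative to DMSO.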

Read-out in assay [6]: xenobiotic metabolism (CYP1A1), CYP1A1 (gene 1543)
The assay is described as follows: CLD_CYP1A1_6hr: CellzDirect (CLD) Gene Expression Assay for xenobiotic metabolism (CYP1A1) at 6 hours (AID 2283661).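 For AC50: potency for transcript induction above DMSO vehicle baseline.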 The essentials: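 Read-out 6 h post-dose: qNPA chemiluminescent quantitation of transcript induction against 0.2% DMSO. Cells were cultured primary human hepatocytes from two separate donor preparations; phase-contrast morphology annotated apparent cytotoxicity.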

Assay [7] has as its system Thyroperoxidase (TPO), gene 54314. Put plainly: CCTE_Simmons_AUR_rTPO: CCTE's Amplex UltraRed Assay for Thyroperoxidase (TPO) Inhibition, Simmons Lab (AID 2283662).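 For AC50: potency for loss of signal meaning inhibition of peroxidase activity.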 The essentials: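 Endpoint is decreased Amplex UltraRed fluorescence after a 30-min, 37C reaction of rat thyroid microsomes with 300 uM H2O2. Eight test concentrations (5 nM–87.5 uM final) in 0.5% DMSO, three biological replicates each.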

Sequence of Broad substrate specificity ATP-binding cassette transporter ABCG2 (Homo sapiens) (Q9UNQ0 whole entry, looked up): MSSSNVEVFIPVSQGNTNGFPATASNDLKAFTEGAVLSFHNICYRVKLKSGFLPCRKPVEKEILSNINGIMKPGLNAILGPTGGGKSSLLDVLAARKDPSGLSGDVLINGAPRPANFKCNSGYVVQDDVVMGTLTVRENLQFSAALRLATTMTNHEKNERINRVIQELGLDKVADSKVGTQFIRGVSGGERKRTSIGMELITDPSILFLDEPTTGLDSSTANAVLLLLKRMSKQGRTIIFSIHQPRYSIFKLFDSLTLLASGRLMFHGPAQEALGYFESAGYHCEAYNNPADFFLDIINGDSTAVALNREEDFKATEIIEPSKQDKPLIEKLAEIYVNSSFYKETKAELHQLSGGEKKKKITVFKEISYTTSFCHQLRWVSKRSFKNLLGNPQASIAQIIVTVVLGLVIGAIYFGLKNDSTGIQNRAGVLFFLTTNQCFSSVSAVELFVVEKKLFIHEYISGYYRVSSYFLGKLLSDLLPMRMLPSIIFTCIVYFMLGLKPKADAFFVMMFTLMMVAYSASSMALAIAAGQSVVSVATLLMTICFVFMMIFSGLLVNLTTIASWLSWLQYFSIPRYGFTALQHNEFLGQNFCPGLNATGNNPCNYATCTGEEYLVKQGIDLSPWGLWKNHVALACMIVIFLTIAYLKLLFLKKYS

On to `Cc1cc2c3c(c1)C(c1ccccc1)=N[C@@H](NC(=O)c1ccncc1)C(=O)N3CC2`, for which the call in assay [1] was inactive.

For the compound `CCC(C)(CC)c1cc(NC(=O)c2c(OC)cccc2OC)on1`, the compound was classed as inactive in assay [2], in assay [1], in assay [3], in assay [4], in assay [5] and in assay [6].

With `c1cc2ccc3cccc4ccc(c1)c2c34`, the result in assay [2], in assay [1] and in assay [3] was inactive.

Regarding `O=C(NC(=O)c1c(F)cccc1F)Nc1cc(Cl)c(OC(F)(F)C(F)F)c(Cl)c1`, the result in assay [1] was inactive. The AC50 in assay [7] was 20.7 µM (active).

In the case of `ClC1=C(Cl)[C@]2(Cl)[C@@H]3[C@@H](Cl)[C@H]4O[C@H]4[C@@H]3C1(Cl)C2(Cl)Cl`, the result in assay [1] and in assay [3] was inactive.

For `CCNc1nc(NC(C)C)nc(SC)n1`, the call in assay [2], in assay [1] and in assay [4] was inactive. Moreover, the AC50 in assay [6] was 1.42 µM (active).

Consider `CC(C)(O)C(=O)Nc1ccc([N+](=O)[O-])c(C(F)(F)F)c1`, for which the compound was classed as inactive in assay [2] and in assay [3]. For the same compound, in assay [1], the AC50 was 22.1 µM (active).

For the compound `Clc1ccc(C(Cl)(Cl)Cl)cc1`, the call in assay [2], in assay [1] and in assay [7] was inactive.

Consider `Oc1ccc(C(c2ccc(O)cc2)(C(F)(F)F)C(F)(F)F)cc1`, for which, in assay [2], the outcome was inactive. The concentration at half-maximal activity (AC50) was 53 µM (active) in assay [1] and 21.7 µM (active) in assay [7].

With `Cc1cc(O)ccc1Cl`, the call in assay [1] was inactive.

As to `c1ccc(-c2ccccc2)cc1`, the result in assay [2], in assay [1] and in assay [7] was inactive.

Regarding `CCSC(=O)N(CC)C1CCCCC1`, the compound was classed as inactive in assay [2], in assay [1], in assay [4] and in assay [6].

Consider `CCOP(=S)(OCC)SCSC(C)(C)C`, for which the AC50 in assay [7] was 8.68 µM (active).

`Nn1cnnc1`: the result in assay [2], in assay [1] and in assay [3] was inactive.

`C[C@]12CCC(=O)C=C1CC[C@@H]1[C@@H]2CC[C@]2(C)C(=O)CC[C@@H]12`: the call in assay [2], in assay [1] and in assay [7] was inactive.

Consider `CCCCCCCCCC[N+](C)(C)CCCCCCCCCC`, for which the outcome in assay [2] and in assay [1] was inactive. In assay [7], the AC50 is 43.8 µM (active).

On to `Cc1ccccc1CO[C@@H]1C[C@@]2(C(C)C)CC[C@]1(C)O2`, for which the call in assay [2], in assay [1], in assay [4], in assay [5] and in assay [6] was inactive. Moreover, the AC50 in assay [7] is 28 µM (active).

As for `O=S(=O)(O)C(F)(F)C(F)(F)C(F)(F)C(F)(F)F`, the result in assay [2], in assay [1] and in assay [3] was inactive.

With `CCC(=O)O[C@H]1CC[C@H]2[C@@H]3CCC4=CC(=O)CC[C@]4(C)[C@H]3CC[C@]12C`, the compound was called inactive in assay [2], in assay [1] and in assay [7].

Regarding `NS(=O)(=O)C(F)(F)C(F)(F)C(F)(F)C(F)(F)C(F)(F)C(F)(F)C(F)(F)C(F)(F)F`, the compound was classed as inactive in assay [1].

As to `CCCCCCOC(=O)c1ccccc1C(=O)OCCCCCC`, the result in assay [1] and in assay [3] was inactive.

A word on the AC50: it is the concentration giving half of the maximal activity seen.

For the origin of these results see PubChem BioAssay (EPA / NIEHS).
